Measurements reported in PubChem BioAssay (NCI).
Compounds without any hit were thinned out: in the full panel of roughly 83,000, 20% have a hit.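 Compound tested at a single concentration for 48 hours in 96-well plates; a percent growth value below 10 was scored as active.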 A number with no mark means an inactive call. Active and inactive are the calls of the source.

Tested on: MDA-MB-435 melanoma
Assay: NCI-60 one-dose screen, 48 h (100 = growth as untreated, 0 = no growth, -100 = all killed)
Conditions: 10 µM unless noted

SMILES | growth [%]
CSc1nc(NCc2ccccc2)c(C#N)c(-c2cccc([N+](=O)[O-])c2)n1 | 99.4
O=C(/C=C/c1cccc(Cl)c1)c1ccc(O)c(CN2CCN(c3cc4c(cc3F)c(=O)c(C(=O)O)cn4C3CC3)CC2)c1 | 44.7
CC1(C)CC[C@]2(C(=O)Nc3ccccn3)CC[C@]3(C)C(=CC[C@@H]4[C@@]5(C)C/C(=C/c6cccnc6)C(=O)C(C)(C)[C@@H]5CC[C@]43C)[C@H]2C1 | 38.3
COC(=O)[C@]12CCC(C)(C)C[C@H]1[C@H]1C(=O)C[C@@H]3[C@@]4(C)c5c([nH]c6ccccc6c5=O)C(C)(C)[C@@H]4CC[C@@]3(C)[C@]1(C)CC2 | 57.5
CC1=CC(=NN=c2cc(C)n([O-])c(C)c2)C=C(C)[N+]1=O | 85.9
CCC(=O)c1ccc(Cl)s1 | 114
Cn1c(=O)c2c(nc3n(-c4ccc(Cl)cc4Cl)c(Sc4nc(-c5ccccc5)c(C#N)c(=O)[nH]4)cn23)n(C)c1=O | 69.1

Tested on: SW-620 colon
Assay: as above
Conditions: 10 µM unless noted

SMILES | growth
CC1=NN(c2nc(-c3ccc(Cl)cc3)c(C#N)c(N3CCOCC3)n2)C(=O)C1 | 85.2%
Cc1nc2c3c(-c4ccccc4)c(-c4ccccc4)oc3ncn2n1 | 96.9%
N#Cc1c(N)n(CCNC(=O)c2ccccc2)c2nc3ccccc3nc12 | 123%
Cc1c(/C=C/[N+](=O)[O-])ccc2c1[nH]c1ccccc12 | 77.7%
COc1cc(/C=C/c2cc(O)c3cc(C(C)=O)c(=O)oc3c2)cc2c1O[C@]1(C)CC[C@@H](O)C(C)(C)[C@H]1C2 | 28.4%
CCCOc1ccc2nc(NC(=O)OC)[nH]c2c1 | 22.8%
COc1cc(/C=C/C(=O)c2ccc(O)c(CN3CCN(c4cc5c(cc4F)c(=O)c(C(=O)O)cn5C4CC4)CC3)c2)cc(OC)c1OC | 34.8%
C=CCSSc1ncnc2c1ncn2C1OC(CO)C(O)C1O (stereo unspecified) | 53.8%
COc1cc2nc(N3CCCC3)nc(NCc3ccccc3)c2cc1OC | 55.9%
CC[C@H]1OC(=O)[C@H](C)[C@@H](O[C@H]2C[C@@](C)(OC)[C@@H](O)[C@H](C)O2)[C@H](C)[C@@H](O[C@@H]2O[C@H](C)C[C@H](N(C)C)[C@H]2O)[C@](C)(O)C[C@H](C)CN(C)[C@H](C)[C@@H](O)[C@]1(C)O | 84.2%
CSc1nc(NCCN2CCOCC2)c(C#N)c(-c2cccc([N+](=O)[O-])c2)n1 | 99.8%
CC(C)c1c(C(=O)c2ccccc2)c(-c2ccccc2)c(-c2ccc(F)cc2)n1CC[C@@H](O)C[C@@H](O)CC(=O)O | 76.2%
N#CCCN=Nc1c(O)[nH]c2ccc([N+](=O)[O-])cc12 | 99.9%
CC[C@@H]1O[C@H](O[C@@H](c2cnc[nH]2)[C@H](NC(=O)c2nc([C@H](CC(N)=O)NC[C@@H](N)C(N)=O)nc(N)c2C)C(=O)N[C@H](C)[C@H](O)[C@H](C)C(=O)N[C@@H](C(=O)NCCc2nc(-c3nc(C(=O)NCCCCN=C(N)N)cs3)cs2)[C@@H](C)O)[C@H](O[C@@H]2O[C@H](CO)[C@H](O)[C@H](OC(N)=O)[C@@H]2O)[C@H](C)[C@@H]1C | 68.1%
Nc1nc2ncc(CCNc3ccc(C(=O)O)cc3)nc2c(=O)[nH]1 | 110%
CCCN1CCN(c2ccc3nc(-c4ccc5nc(-c6ccc(OCC)cc6)[nH]c5c4)[nH]c3c2)CC1 | -83.7% (active)
COc1ccc(Nc2nc(SC)nc(-c3cccc([N+](=O)[O-])c3)c2C#N)cc1 | 57.9%

SMILES | growth
O=C1CC(=NCC(=O)n2c(-c3ccccc3)nc3ccccc32)NN1 | 100%
CC(C)(O)c1cn(CCCCN2C(=O)C(=O)c3ccccc32)nn1 | 99.6%
CCCCCCCCCCCCC[N+](C)(C)Cc1ccccc1 | -37.6% (active)
COc1ccc(/C=C/C(=O)c2ccc(O)c(CN3CCN(c4cc5c(cc4F)c(=O)c(C(=O)O)cn5C4CC4)CC3)c2)cc1 | 17.5%
N#C/C(=C\c1ccc(-c2cc(C(F)(F)F)ccc2Cl)o1)c1nc(-c2ccco2)cs1 | 103%
O=C(O)c1ccc(N=CC(=O)c2ccc(-c3ccccc3)cc2)cc1 | 93.3%
COc1cccc(-c2nn(C(C)(C)C)cc2-c2ccnc(NCCCNS(=O)(=O)c3ccc(C)cc3)c2)c1 | 103%
CC(C)n1c(/C=C/[C@@H](O)C[C@@H](O)CC(=O)O)c(-c2ccc(F)cc2)c2ccccc21 | 72.9%
N#Cc1c(-c2ccc(Cl)cc2)nc(N/N=C/c2cccc(Br)c2)nc1N1CCOCC1 | 31.5%
COc1ccc(-c2nc3ccc(-c4nc5ccc(N6CCN(c7ccncc7)CC6)cc5[nH]4)cc3[nH]2)cc1OC | 35.6%
CSc1nc(NCc2ccccc2)c(C#N)c(-c2cccc([N+](=O)[O-])c2)n1 | 96.5%
O=C(/C=C/c1cccc(Cl)c1)c1ccc(O)c(CN2CCN(c3cc4c(cc3F)c(=O)c(C(=O)O)cn4C3CC3)CC2)c1 | 21.4%
CC1(C)CC[C@]2(C(=O)Nc3ccccn3)CC[C@]3(C)C(=CC[C@@H]4[C@@]5(C)C/C(=C/c6cccnc6)C(=O)C(C)(C)[C@@H]5CC[C@]43C)[C@H]2C1 | 33.9%
COC(=O)[C@]12CCC(C)(C)C[C@H]1[C@H]1C(=O)C[C@@H]3[C@@]4(C)c5c([nH]c6ccccc6c5=O)C(C)(C)[C@@H]4CC[C@@]3(C)[C@]1(C)CC2 | 71.2%
CC1=CC(=NN=c2cc(C)n([O-])c(C)c2)C=C(C)[N+]1=O | 101%
CCC(=O)c1ccc(Cl)s1 | 104%
Cn1c(=O)c2c(nc3n(-c4ccc(Cl)cc4Cl)c(Sc4nc(-c5ccccc5)c(C#N)c(=O)[nH]4)cn23)n(C)c1=O | 30%
